Potency and affinity values are given separately.
experiment: YAP1 overexpression rescue of CTGF inhibition – DLD1 cells, RT-qPCR, cherry-pick, mechanism study for YAP1 pathway inhibitor project, dose response (AID 1053127); details: DLD1 YAP1-overexpressing, CTGF mRNA qPCR, 24 h; series mostly up to 26 µM; CTGF fold change (delta-delta-Ct), lower = inhibition: at the top concentration;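 active = compounds whose fitted curve of lowered CTGF expression reaches half effect within a set concentration limit; inconclusive = flat moderate drop in CTGF, or unreliable curve fit; inactive = the rest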

CTGF fold change (delta-delta-Ct), lower = inhibition, inactive:
COc1ccc(CN(C)C[C@H]2Oc3ccc(NC(=O)Nc4ccc5c(c4)OCO5)cc3CC(=O)N([C@@H](C)CO)C[C@H]2C)cc1 0.62 unspecified
COc1ccccc1S(=O)(=O)N1CC[C@@H]2[C@H]1c1cc(-c3cccc(C#N)c3)ccc1N(C)[C@H]2CO 0.771 unspecified [at 23.5 µM]
C[C@@H]1CN([C@H](C)CO)C(=O)c2ccccc2-c2ccccc2CO[C@@H]1CN(C)Cc1ccc2c(c1)OCCN2C 0.735 unspecified
CC(=O)N1CCCCN2[C@@H](CO)[C@H](c3ccc(-c4ccccc4)cc3)[C@@H]2C1 0.666 unspecified
COCC(=O)N1CC(=O)N2[C@H](CO)[C@@H](c3ccc(C#CC4CC4)cc3)[C@H]2C1 0.911 unspecified
C[C@H](CO)N1C[C@H](C)[C@H](CN(C)Cc2ccc(Oc3ccccc3)cc2)OCc2ccccc2-c2ccccc2C1=O 1.45 unspecified [at 23.5 µM]
COc1ccccc1NC(=O)N1CCCCN2[C@@H](CO)[C@H](c3ccc(-c4cccc(C#N)c4)cc3)[C@@H]2C1 1.01 unspecified
O=C(CC1CC1)N1CC(=O)N2[C@@H](CO)[C@H](c3ccc(/C=C/c4ccccc4)cc3)[C@@H]2C1 1.06 unspecified
CO[C@@H](CN(C)S(=O)(=O)c1ccc(C)cc1)[C@@H](C)CN([C@H](C)CO)S(=O)(=O)c1cccc(Cl)c1 0.886 unspecified
CCc1nc(N2[C@H](CO)[C@@H](c3ccccc3-c3ccc(F)cc3)[C@@H]2C#N)sc1C 0.697 unspecified
COc1ccc(NC(=O)N2CCCCN3[C@@H](CO)[C@H](c4ccc(-c5ccccc5F)cc4)[C@@H]3C2)cc1 1.16 unspecified
COCC(=O)N1CC[C@@H]2[C@H](CO)Nc3ccc(C#Cc4ccc(F)cc4)cc3[C@@H]21 0.882 unspecified
N#C[C@@H]1[C@H](c2ccc(-c3cccc(F)c3)cc2)[C@H](CO)N1C(=O)NC1CCCC1 1.04 unspecified
O=C(c1cccc(F)c1)N1CCCCN2[C@H](CO)[C@H](c3ccc(C#CC4(O)CCCC4)cc3)[C@@H]2C1 0.87 unspecified
C[C@@H]1CN([C@H](C)CO)S(=O)(=O)c2ccc(C#Cc3ccccc3F)cc2O[C@@H]1CN(C)C(=O)Cc1cccnc1 0.807 unspecified
CO[C@H]1CN(C)C(=O)c2cc(NC(=O)Nc3ccccc3F)ccc2OC[C@H](C)N(CCC(F)(F)F)C[C@@H]1C 1.03 unspecified
C[C@@H]1CN([C@H](C)CO)C(=O)c2ccccc2-c2ccccc2CO[C@@H]1CN(C)Cc1ccccc1C(F)(F)F 0.88 unspecified
C[C@@H]1CN([C@@H](C)CO)C(=O)c2cccc(NC(=O)c3nc4ccccc4s3)c2O[C@H]1CN(C)C(=O)Nc1ccc2c(c1)OCO2 0.834 unspecified
CCC(=O)N1Cc2cc(C(=O)NCc3cccc(F)c3)nc(-c3cccc(C4=CCCC4)c3)c2[C@H]1CCO 1 unspecified
CCC(=O)N1C[C@H](C)[C@@H](OC)CN(C)C(=O)c2cc(NC(=O)Nc3ccc(Cl)cc3)ccc2OC[C@@H]1C 1.62 unspecified
Cc1ccc(S(=O)(=O)N2CC[C@H]3[C@H](CO)Nc4ccc(-c5cccc(C(=O)N(C)C)c5)cc4[C@H]32)cc1 1.09 unspecified
Cc1ccc(S(=O)(=O)Nc2ccc3c(c2)C(=O)N([C@H](C)CO)C[C@@H](C)[C@H](CN(C)S(=O)(=O)c2cccs2)OCCCC[C@@H](C)O3)cc1 1.68 unspecified
COc1cccc(-c2ccc([C@@H]3[C@@H](C#N)N(C(=O)Cc4ccncc4)[C@@H]3CO)cc2)c1 1.08 unspecified
COc1ccccc1C#Cc1ccc([C@H]2[C@H](CO)N3CCCCN(C(=O)C4CCC4)C[C@@H]23)cc1 0.643 unspecified
N#Cc1cccc(-c2ccc3c(c2)[C@@H]2[C@@H](CCN2S(=O)(=O)c2ccc(F)cc2)[C@H](CO)N3)c1 1.06 unspecified
C[C@H]1CN([C@@H](C)CO)S(=O)(=O)c2ccc(-c3cncnc3)cc2O[C@@H]1CN(C)C(=O)NC1CCCC1 0.826 unspecified
O=C(CC1CC1)N1CC(=O)N2[C@H](CO)[C@@H](c3ccc(C#Cc4cccc(F)c4)cc3)[C@H]2C1 0.887 unspecified
CN(C)C(=O)c1ccc(-c2cccc(-c3nc(C(=O)NCc4ccccc4)cc4c3[C@@H](CCO)N([S@](=O)C(C)(C)C)C4)c2)cc1 1.52 unspecified
C[C@H]1CN([C@@H](C)CO)C(=O)c2cc(C#Cc3ccccc3)cnc2O[C@H]1CN(C)C(=O)c1ccccc1 0.867 unspecified
COc1cccc(C#Cc2ccc3c(c2)O[C@@H](CN(C)C(=O)CN2CCOCC2)[C@@H](C)CN([C@@H](C)CO)S3(=O)=O)c1 1.36 unspecified
C[C@@H]1CN([C@@H](C)CO)C(=O)c2cc(C#Cc3ccccc3)cnc2O[C@@H]1CN(C)C(=O)c1ccccc1 1.05 unspecified
CNC[C@H]1Oc2c(NC(=O)Nc3cccc4ccccc34)cccc2C(=O)N([C@H](C)CO)C[C@@H]1C 0.844 unspecified
CCCC#Cc1ccc([C@@H]2[C@@H](C#N)N(C(=O)CN3CCOCC3)[C@H]2CO)cc1 1.04 unspecified [at 23.5 µM]
C[C@H]1CN([C@@H](C)CO)C(=O)c2cccc(NC(=O)c3nc4ccccc4s3)c2O[C@@H]1CN(C)C(=O)Nc1ccc2c(c1)OCO2 0.677 unspecified
C[C@@H]1CN([C@H](C)CO)C(=O)c2cccc(NC(=O)c3nc4ccccc4s3)c2O[C@H]1CN(C)C(=O)Nc1ccc2c(c1)OCO2 0.577 unspecified [at 23.5 µM]
COc1ccc(S(=O)(=O)Nc2ccc3c(c2)C(=O)N([C@@H](C)CO)C[C@H](C)[C@@H](CN(C)S(=O)(=O)c2ccc(Cl)cc2)OCCCC[C@@H](C)O3)cc1 1.31 unspecified
C[C@@H]1CN([C@@H](C)CO)C(=O)c2ccccc2-c2ccccc2CO[C@H]1CN(C)C(=O)Nc1ccc(-c2ccccc2)cc1 0.561 unspecified
COc1ccc([C@H]2C/C=C\C[C@@H](c3ccc4c(c3)OCO4)NC(=O)[C@@H](c3ccccc3)CC(=O)N2)c(OC)c1 2.27 unspecified
COc1ccc2c3c(n(C)c2c1)[C@@H](CO)N(Cc1ccncc1)CC31CN(C(=O)Nc2cccc(F)c2)C1 1.12 unspecified

— PubChem BioAssay AID1053127 (Broad Institute, 2014)
